Test [1] can be described thus: qHTS assay to identify small molecule agonists of the sonic hedgehog signaling (Shh) pathway (AID 1259368; calls by dose curve;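 further: NIH/3T3-derived 3T3Gli1-Luc cells carrying a stable Gli1-driven firefly luciferase reporter; series mostly up to about 92 µM; nearly all actives have a fitted effect of over 15% in size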). The procedure, abridged: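 3T3Gli1-Luc (NIH/3T3 clone, stable Gli1-Luc); 4 hr pre-incubation, then cpd in DMSO 24 hr, 37 C/5% CO2; luciferase reagent 30 min RT; luminescence.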
The target in test [2] is Estrogen receptor beta (Homo sapiens) (UniProt Q92731). As to the kind of experiment: qHTS assay to identify small molecule agonists of the estrogen receptor beta (ER-beta) signaling pathway (AID 1259377; active means well fitted activation curve with a large enough effect in the signal ratio in the repeat runs, not every such curve was filed as active; the % refers to the signal ratio). An outline of the steps: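 Agonist mode cell assay in GripTite HEK293T cells expressing an ER-beta fusion that drives beta-lactamase from an Upstream Activator Sequence; 16 hr compound exposure at 37C, then 2 h LiveBLAzer B/G FRET substrate at room temperature, fluorescence read-out.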
Background: qHTS replaces the single test concentration by a dilution series.

The target is the same in test [3]. As to the kind of experiment: qHTS assay to identify small molecule antagonists of the estrogen receptor beta (ER-beta) signaling pathway (AID 1259378; active means well fitted inhibition curve with a large enough effect in the signal ratio in the repeat runs, not every such curve was filed as active; the % refers to the signal ratio). The procedure, abridged:
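ER-beta-UAS-bla HEK293T cells in 2% charcoal-stripped FBS medium treated with compound plus 1nM final 17-beta-estradiol for 16 hr at 37C. Beta-lactamase reporter read by FRET substrate fluorescence after 2 hours at room temperature.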

Test [4] in a line: qHTS assay to identify small molecule agonists of the androgen receptor (AR) signaling pathway in the presence of an antagonist - cell viability counter screen (AID 1259379).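 Further: MDA-kb2 human breast cancer cells carrying an MMTV luciferase reporter; series mostly up to about 92 µM; nearly all actives have a fitted effect of over 25% in size.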 The procedure, abridged:
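Cells: MDA-kb2 (MMTV-luc, AR and GR elements), 3,000/well, 5 hr settle. Added: nilutamide 3.0uM final, then compounds (15 conc.). Incubation: 16 hr, 37C, no CO2. Read-out: CellTiter-Fluor, 1 hr, fluorescence.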

The nature of test [5]: qHTS assay to identify small molecule agonists of the estrogen receptor beta (ER-beta) signaling pathway - cell viability counter screen (AID 1259380). Further: nearly all actives have a fitted effect of over 30% in size. An outline of the steps:
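HEK293T ER-beta-UAS-bla; 2% CS-FBS; 6 hr pre-plate, 16 hr cpd at 37C/5% CO2; LiveBLAzer read first, then CellTiter-Glo 30 min RT, luminescence.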

Test [6] is described as follows: qHTS assay to identify small molecule antagonists of the estrogen receptor beta (ER-beta) signaling pathway - cell viability counter screen (AID 1259382). Further: series mostly up to about 92 µM; nearly all actives have a fitted effect of over 55% in size. The procedure, abridged: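 Cells: ER-beta-UAS-bla HEK293T, 2,000/well, 2% CS-FBS, 6 hr settle. Cpd + E2 (1nM final), 16 hr, 37C/5% CO2. Bla FRET substrate 2 hr RT, then CellTiter-Glo 30 min RT, luminescence.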

Test [7] concerns the target Estrogen receptor (Homo sapiens) (UniProt P03372). As to the kind of experiment: qHTS assay to identify small molecule agonists of the estrogen receptor alpha (ER-alpha) signaling pathway in the presence of an antagonist (AID 1259383; calls by dose curve; further: top concentration of the series differs between compounds; nearly all actives have a fitted effect of over 15% in size). The procedure, abridged: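 VM7Luc4E2, endog. ER-alpha + 4×ERE-luc; charcoal-stripped FBS, phenol red-free, 5 d; 24hr plating; +10.0nM ICI-182,780 (final); cpds 15 conc, 22hr, 37C/5% CO2; ONE-Glo luminescence.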

A short description of test [8]: qHTS assay to identify small molecule agonists or antagonists of the thyroid stimulating hormone receptor (TSHR) signaling pathway - wild type cell line counter screen (AID 1259384; calls by dose curve). The procedure, abridged:
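Wild-type Hek293 cells, 800/well, 18 h at 37C, then compound with Ro20-1724 for 30 min RT. cAMP by HTRF (cAMP-d2/anti-cAMP cryptate), 1 h RT, fluorescence read. 15 concentrations, triplicates.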

In test [9] the target is Thyrotropin receptor (Homo sapiens) (UniProt P16473). Briefly: qHTS assay to identify small molecule antagonists of the thyroid stimulating hormone receptor (TSHR) signaling pathway (AID 1259385; calls by dose curve; further: nearly all actives have a fitted effect of over 20% in size). The procedure, abridged:
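TSHR-HEK293 cells (800/well) plated 18 h, then compounds with Ro20-1724 and TSH at 1.5 ng/mL final, 30 min at room temperature. cAMP quantified by HTRF (cAMP-d2/anti-cAMP-cryptate, 1 h); 15 concentrations in triplicate.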

A short description of test [10]: qHTS assay to identify small molecule agonists of the estrogen receptor alpha (ER-alpha) signaling pathway in the presence of an antagonist - cell viability counter screen (AID 1259386).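 Further: series mostly up to about 92 µM; cells exposed to compounds for 22 h at 37 °C before the viability read; nearly all actives have a fitted effect of over 30% in size.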 An outline of the steps:
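VM7Luc4E2, stripped-serum pre-culture 5 d; 24hr plating; +ICI-182,780 10.0nM final; cpds 15 conc, 22hr, 37C/5% CO2; CellTiter-Fluor added at 21hr, fluorescence 1hr later.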

Test [11] has as its target Progesterone receptor (Homo sapiens) (UniProt P06401). Briefly: qHTS assay to identify small molecule agonists of the progesterone receptor (PR) signaling pathway (AID 1346784; calls by dose curve; further: nearly all actives have a fitted effect of over 30% in size; further: potency means the concentration at half of the fitted maximal effect). The procedure, abridged: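 Cells (PR-UAS-bla HEK 293T, GripTite) were plated in assay medium containing 2% charcoal-stripped FBS and incubated 6 hr. Test compounds in DMSO were added for 16 hr at 37C. FRET substrate was then loaded for 2 hr at room temperature before fluorescence reading.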

Test [12] shares this target. Briefly: qHTS assay to identify small molecule antagonists of the progesterone receptor (PR) signaling pathway (AID 1346795; active means well fitted inhibition curve with a large enough effect in the signal ratio in the repeat runs, not every such curve was filed as active; the % refers to the signal ratio). An outline of the steps:
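Antagonist mode: compounds tested against 1 nM (final) promegestone stimulation in HEK293T cells expressing PR-UAS-bla reporter, 16 hr at 37C, 5% CO2; beta-lactamase activity detected via B/G FRET substrate after 2 hr at room temperature.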

The nature of test [13]: qHTS assay to identify small molecule antagonists of the progesterone receptor (PR) signaling pathway - cell viability counter screen (AID 1346798). Further: series mostly up to about 92 µM; nearly all actives have a fitted effect of over 50% in size. An outline of the steps:
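Counter screen for cytotoxicity: viability of PR-UAS-bla HEK293T cells was measured with CellTiter-Glo luminescence following 16 hr compound exposure in the presence of R5020.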

Test [14] can be described thus: qHTS assay to identify small molecule agonists of the progesterone receptor (PR) signaling pathway - cell viability counter screen (AID 1346799; calls by dose curve; further: nearly all actives have a fitted effect of over 45% in size). An outline of the steps:
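Cells (PR-UAS-bla HEK293T) are plated at 3,000/well in 2% charcoal-stripped FBS medium, rested 6 hr, dosed and incubated 16 hr at 37C. CellTiter-Glo is then added and luminescence measured after 30 min at room temperature.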

Test [15] can be described thus: qHTS assay to identify small molecule antagonists of the TGF-beta/Smad signaling pathway - cell viability counter screen (AID 1346824). Further: nearly all actives have a fitted effect of over 50% in size. An outline of the steps:
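SBE-bla HEK 293T cells, incubated overnight, then compound plus 0.25 ng/mL TGF-beta1 (stock added) for 5 hr at 37 C. Viability was read in the same wells by CellTiter-Glo luminescence after 30 min at room temperature.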

Test [16] can be described thus: qHTS assay to identify small molecule agonists of the TGF-beta/Smad signaling pathway - cell viability counter screen (AID 1346829). Further: top concentration of the series differs between compounds; nearly all actives have a fitted effect of over 45% in size. The procedure, abridged: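 Compound-treated SBE-bla HEK 293T cells (5 hr, 37 C) were assessed for viability with CellTiter-Glo in parallel with the reporter read.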
A short description of test [17]: qHTS assay to identify small molecule agonists of the TGF-beta/Smad signaling pathway (AID 1346859; active means well fitted activation curve with a large enough effect in the signal ratio in the repeat runs, not every such curve was filed as active; the % refers to the signal ratio; further: series mostly up to about 77 µM). An outline of the steps:
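Reporter line: HEK 293T with stably integrated SBE-controlled beta-lactamase. Compound exposure lasts 5 hr at 37 C and 5% CO2; substrate loading follows for 2 hr at room temperature, with emission read at 460 and 530 nm.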

The target of test [18] is Thyrotropin-releasing hormone receptor (Homo sapiens) (UniProt P34981). As to the kind of experiment: qHTS assay to identify small molecule antagonists of the thyrotropin-releasing hormone receptor (TRHR) signaling pathway (AID 1346877; active means well fitted inhibition curve with a large enough effect in the repeat runs, not every such curve was filed as active; further: series mostly up to about 51 µM). An outline of the steps:
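Intracellular calcium fluorescence, read kinetically every second over 3 min, reports TRH-evoked signalling in HEK293 cells carrying TRHR. Test compounds were added 5 min ahead of a 1 nM TRH challenge.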

A short description of test [19]: qHTS assay to identify small molecule antagonists of the sonic hedgehog signaling (Shh) pathway (AID 1259369; calls by dose curve; further: nearly all actives have a fitted effect of over 45% in size). An outline of the steps:
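3T3Gli1-Luc, conditioned-medium-stimulated, 24hr cpd, 37C/5% CO2; Gli1-driven firefly Luc luminescence after 30min RT with luciferase reagent. Cells plated 4hr before cpd.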

For test [20], the target named is Androgen receptor (Homo sapiens) (UniProt P10275). Briefly: qHTS assay to identify small molecule agonists of the androgen receptor (AR) signaling pathway in the presence of an antagonist (AID 1259381; calls by dose curve; further: nearly all actives have a fitted effect of over 15% in size). An outline of the steps: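 MDA-kb2 cells, 3,000/well, rested 5hr at 37C/0% CO2 → nilutamide 3.0uM final or buffer → compounds, 15 conc. → 16hr at 37C → ONE-Glo, 30min RT → luminescence.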

Experimental findings from PubChem BioAssay (Tox21) are described below.

The structures appear in SMILES notation. A number with no mark means an inactive call. Inconclusive results are not listed. The source made the active and inactive calls. Unless noted, the call rests on the fitted dose curve; in most records, active means well fitted curve in the direction sought with a large enough effect in the repeat runs; inconclusive means weak or mixed curves; inactive means no such curve, though single readings can be large; an effect the other way counts as inactive or inconclusive.
On the % scale 0 is the no-effect control and ±100 the full control effect.

Progesterone receptor (Homo sapiens), sequence (P06401 whole entry, looked up): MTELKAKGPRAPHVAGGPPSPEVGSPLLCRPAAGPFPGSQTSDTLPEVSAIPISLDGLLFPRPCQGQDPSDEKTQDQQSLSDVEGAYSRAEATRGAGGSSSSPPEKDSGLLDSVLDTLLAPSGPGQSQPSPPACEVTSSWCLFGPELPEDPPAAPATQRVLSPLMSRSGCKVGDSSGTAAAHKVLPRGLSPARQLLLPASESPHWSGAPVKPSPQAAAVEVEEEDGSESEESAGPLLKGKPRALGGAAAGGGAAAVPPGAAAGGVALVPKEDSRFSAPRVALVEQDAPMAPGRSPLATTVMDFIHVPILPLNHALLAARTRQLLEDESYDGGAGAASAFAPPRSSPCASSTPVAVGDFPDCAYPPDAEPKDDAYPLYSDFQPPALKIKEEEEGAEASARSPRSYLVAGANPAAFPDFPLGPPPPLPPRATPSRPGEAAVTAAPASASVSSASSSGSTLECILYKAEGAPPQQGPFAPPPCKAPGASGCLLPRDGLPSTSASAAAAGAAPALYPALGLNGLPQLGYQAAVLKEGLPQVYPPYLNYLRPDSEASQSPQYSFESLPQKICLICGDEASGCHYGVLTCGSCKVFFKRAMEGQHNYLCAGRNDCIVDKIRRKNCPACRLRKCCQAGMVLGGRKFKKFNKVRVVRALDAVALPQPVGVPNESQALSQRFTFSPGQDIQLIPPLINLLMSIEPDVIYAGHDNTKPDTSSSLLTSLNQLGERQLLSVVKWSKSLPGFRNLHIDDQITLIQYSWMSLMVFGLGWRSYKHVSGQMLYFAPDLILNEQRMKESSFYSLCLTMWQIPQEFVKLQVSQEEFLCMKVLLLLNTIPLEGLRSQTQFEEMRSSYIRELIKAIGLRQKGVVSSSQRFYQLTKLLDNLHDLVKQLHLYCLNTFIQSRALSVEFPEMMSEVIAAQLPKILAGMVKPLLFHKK
Estrogen receptor (Homo sapiens), sequence (P03372 whole entry, looked up): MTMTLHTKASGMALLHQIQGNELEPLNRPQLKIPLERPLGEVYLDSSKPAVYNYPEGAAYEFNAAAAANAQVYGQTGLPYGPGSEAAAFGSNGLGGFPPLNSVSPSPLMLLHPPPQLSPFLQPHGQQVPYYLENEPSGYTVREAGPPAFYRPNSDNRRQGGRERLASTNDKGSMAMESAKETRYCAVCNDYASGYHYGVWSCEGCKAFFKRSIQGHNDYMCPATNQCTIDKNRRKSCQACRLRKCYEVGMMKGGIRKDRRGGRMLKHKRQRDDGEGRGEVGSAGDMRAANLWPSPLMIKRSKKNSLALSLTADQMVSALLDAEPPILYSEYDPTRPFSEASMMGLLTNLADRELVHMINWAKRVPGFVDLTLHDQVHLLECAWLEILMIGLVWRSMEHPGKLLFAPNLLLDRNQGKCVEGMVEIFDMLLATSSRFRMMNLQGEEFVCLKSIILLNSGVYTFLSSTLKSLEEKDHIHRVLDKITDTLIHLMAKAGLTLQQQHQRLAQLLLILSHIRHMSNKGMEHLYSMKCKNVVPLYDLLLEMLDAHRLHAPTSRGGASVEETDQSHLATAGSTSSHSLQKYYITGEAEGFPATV
Thyrotropin receptor (Homo sapiens), sequence (P16473 whole entry, looked up): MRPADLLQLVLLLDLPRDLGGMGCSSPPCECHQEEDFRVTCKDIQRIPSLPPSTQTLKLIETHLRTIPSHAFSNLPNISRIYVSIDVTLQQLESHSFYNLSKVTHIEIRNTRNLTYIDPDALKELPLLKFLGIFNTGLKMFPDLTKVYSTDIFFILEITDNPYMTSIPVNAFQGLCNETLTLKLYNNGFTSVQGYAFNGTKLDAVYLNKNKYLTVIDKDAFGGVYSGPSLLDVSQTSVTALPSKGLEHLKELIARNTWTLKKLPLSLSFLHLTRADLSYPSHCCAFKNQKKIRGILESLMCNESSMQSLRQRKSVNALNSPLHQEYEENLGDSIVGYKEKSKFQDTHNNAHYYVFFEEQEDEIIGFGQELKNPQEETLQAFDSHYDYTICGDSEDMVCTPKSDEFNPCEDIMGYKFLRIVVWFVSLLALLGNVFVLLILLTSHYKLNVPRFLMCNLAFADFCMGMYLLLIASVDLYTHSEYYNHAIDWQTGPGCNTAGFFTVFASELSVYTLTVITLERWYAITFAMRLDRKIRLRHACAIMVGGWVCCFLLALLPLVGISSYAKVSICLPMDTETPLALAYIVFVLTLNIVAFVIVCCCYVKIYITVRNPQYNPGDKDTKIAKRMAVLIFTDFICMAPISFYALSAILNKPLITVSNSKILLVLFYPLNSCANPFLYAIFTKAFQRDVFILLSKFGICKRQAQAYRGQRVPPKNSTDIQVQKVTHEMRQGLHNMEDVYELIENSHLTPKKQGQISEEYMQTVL
Estrogen receptor beta (Homo sapiens), sequence (Q92731 whole entry, looked up, the tested form may be a part): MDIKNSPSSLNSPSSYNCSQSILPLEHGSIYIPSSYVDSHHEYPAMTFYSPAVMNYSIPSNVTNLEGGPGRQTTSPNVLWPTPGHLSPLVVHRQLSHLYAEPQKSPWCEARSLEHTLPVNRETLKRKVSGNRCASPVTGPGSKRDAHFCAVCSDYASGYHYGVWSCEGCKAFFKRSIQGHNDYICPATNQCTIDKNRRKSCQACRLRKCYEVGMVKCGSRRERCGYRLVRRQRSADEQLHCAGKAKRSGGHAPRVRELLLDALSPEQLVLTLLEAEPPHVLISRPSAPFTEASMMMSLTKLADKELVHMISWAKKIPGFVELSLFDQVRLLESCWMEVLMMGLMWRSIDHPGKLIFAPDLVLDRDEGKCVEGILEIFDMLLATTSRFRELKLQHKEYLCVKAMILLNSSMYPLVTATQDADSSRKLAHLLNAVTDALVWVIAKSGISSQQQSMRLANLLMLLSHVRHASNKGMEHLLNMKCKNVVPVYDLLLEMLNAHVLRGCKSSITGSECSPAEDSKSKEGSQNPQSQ
Thyrotropin-releasing hormone receptor (Homo sapiens), sequence (P34981 whole entry, looked up): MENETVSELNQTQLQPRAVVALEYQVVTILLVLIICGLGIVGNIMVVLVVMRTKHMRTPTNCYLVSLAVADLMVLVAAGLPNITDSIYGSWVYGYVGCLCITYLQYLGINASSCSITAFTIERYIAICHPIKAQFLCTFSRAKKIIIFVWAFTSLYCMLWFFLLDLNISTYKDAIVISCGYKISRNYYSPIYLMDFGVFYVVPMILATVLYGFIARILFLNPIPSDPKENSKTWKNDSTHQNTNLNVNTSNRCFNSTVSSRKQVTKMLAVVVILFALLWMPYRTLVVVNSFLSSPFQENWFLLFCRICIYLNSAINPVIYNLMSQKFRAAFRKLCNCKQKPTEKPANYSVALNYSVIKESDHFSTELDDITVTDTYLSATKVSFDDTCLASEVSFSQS
Androgen receptor (Homo sapiens), sequence (P10275 whole entry, looked up): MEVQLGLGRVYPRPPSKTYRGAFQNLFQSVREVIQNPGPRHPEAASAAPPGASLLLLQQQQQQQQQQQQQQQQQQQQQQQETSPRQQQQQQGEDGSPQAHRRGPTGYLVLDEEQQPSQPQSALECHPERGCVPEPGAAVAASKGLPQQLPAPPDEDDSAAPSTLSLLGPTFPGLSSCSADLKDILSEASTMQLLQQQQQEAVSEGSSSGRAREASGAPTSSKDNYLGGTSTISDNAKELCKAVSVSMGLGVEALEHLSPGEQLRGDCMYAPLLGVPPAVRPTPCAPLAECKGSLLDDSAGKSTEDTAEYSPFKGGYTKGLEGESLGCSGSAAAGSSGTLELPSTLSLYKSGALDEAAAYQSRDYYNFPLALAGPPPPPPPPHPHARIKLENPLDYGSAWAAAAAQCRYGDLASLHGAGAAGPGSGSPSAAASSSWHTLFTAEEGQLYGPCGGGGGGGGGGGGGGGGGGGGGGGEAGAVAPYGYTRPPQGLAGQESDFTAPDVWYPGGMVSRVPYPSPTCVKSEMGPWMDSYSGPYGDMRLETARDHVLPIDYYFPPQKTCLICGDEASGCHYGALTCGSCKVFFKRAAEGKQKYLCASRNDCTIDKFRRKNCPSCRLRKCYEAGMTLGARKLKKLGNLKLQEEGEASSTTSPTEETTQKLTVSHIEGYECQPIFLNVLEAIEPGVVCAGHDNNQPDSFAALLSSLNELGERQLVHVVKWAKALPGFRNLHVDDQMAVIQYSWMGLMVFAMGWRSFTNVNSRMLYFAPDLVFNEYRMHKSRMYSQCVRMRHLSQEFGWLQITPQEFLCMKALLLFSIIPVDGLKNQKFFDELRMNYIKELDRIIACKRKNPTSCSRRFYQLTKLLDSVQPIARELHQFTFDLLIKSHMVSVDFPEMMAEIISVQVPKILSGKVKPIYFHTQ

On to `CC(=C(CCOC(=O)C(C)C)SSC(CCOC(=O)C(C)C)=C(C)N(C=O)Cc1cnc(C)nc1N)N(C=O)Cc1cnc(C)nc1N`, for which the molecule was classed as inactive in [1], in [3], in test [6], in test [7], in test [8] and in test [9]. Also, the result in [15], in [16], in test [17] and in test [18] was inactive. Also, the Potency entry in [2], in test [4], in [5], in [10], in test [11] and in [12] was “inactive” each time. In addition, the Potency result in test [13] and in [14] was “inactive” throughout.

Consider `C[Si](C)(C)C`, for which the molecule was classed as inactive in [1], in test [8], in [9], in [15] and in test [16]. The Potency result in test [19], in test [5], in test [10], in test [11], in test [12] and in [13] was “inactive” in each case. For the same molecule, the Potency result in test [14] was “inactive”.

With `CC(C)(C)c1n[nH]c(=S)n(N)c1=O`, the molecule was called inactive in [1], in [6], in test [7], in [8], in test [9] and in test [15]. Further, the call in test [16], in test [17] and in test [18] was inactive. The Potency entry in [19], in test [5], in test [10], in [11], in test [12] and in test [13] was “inactive” each time. Further, in test [14], the Potency entry is “inactive”.

Turning to `CCN(C)C(=O)Oc1cccc([C@H](C)N(C)C)c1`, the result in test [1], in test [3], in test [6], in test [7], in test [8] and in test [9] was inactive. The molecule was called inactive in test [15], in [16], in test [17] and in test [18]. Further, the Potency result in [2], in test [4], in [5], in [20], in [10] and in test [11] was “inactive” throughout. Moreover, the Potency entry in test [12], in test [13] and in test [14] was “inactive” in each case.

With `CN(C)CCOCCO`, the outcome in [1], in test [6], in test [7], in test [8], in test [9] and in test [15] was inactive. The molecule was classed as inactive in test [16], in test [17] and in test [18]. Further, the Potency result in test [19], in [5], in test [10], in test [11], in test [12] and in test [13] was “inactive” in each case. The Potency entry in test [14] is “inactive”.

`CC(=O)Nc1ccc(S(=O)(=O)Cl)cc1`: the molecule was called inactive in test [1], in test [3], in test [6], in test [15], in test [16] and in test [18]. In addition, the Potency result in [2], in test [4], in [5], in [10], in test [11] and in test [12] was “inactive” each time. Moreover, the Potency result in test [14] was “inactive”.

On to `O=S(=O)(O)CCN1CCN(CCO)CC1`, for which the molecule was classed as inactive in test [1], in [3], in test [6], in test [8], in test [9] and in test [15]. The call in test [16] and in test [18] was inactive. In addition, the Potency result in [2], in test [4], in test [5], in [11] and in [12] was “inactive” in each case.

For the molecule `CCCCCCCC/C=C\CCCCCCCC(=O)OCCCC`, in [1], the activity change is -0.497% [at 18.9 µM]. For the same molecule, the results for the activation in test [2], in test [7] and in [17] were -0.0077% [at 19 µM], 0.165% [at 19 µM] and -1.96% [at 15.8 µM], respectively. Also, the activity, negative = inhibition in test [3] was 0.587% [at 19 µM]; in [18] it was 8.97% [at 10.5 µM]. Also, the activity change, negative = cytotoxicity was 0.614% [at 19 µM] in [4]; -6.74% [at 19 µM] in test [5]; -4.71% [at 19 µM] in test [6]; -4.95% [at 19 µM] in test [10]; 0.852% [at 18.9 µM] in test [13]; 0% [at 19 µM] in [14]. Moreover, in test [16], the activity change, negative = cytotoxicity is 0.118% [at 15.8 µM]. The cAMP activity change in test [8] is -3.23% [at 18.9 µM]. In addition, the activity change, negative = inhibition is 2.54% [at 19 µM] in test [9] and -2.42% [at 18.9 µM] in test [12]. For the same molecule, the Potency in test [11] is 1.24 µM (active). For the same molecule, in test [15], the viability change, negative = cytotoxic was 2.1% [at 15.8 µM].
